Results as given in PubChem BioAssay (EPA / NIEHS).
Values joined by “and” are separate entries in the source; they are usually repeats but may differ in a detail not shown here. Equal entries are not always repeated. More than one record can exist for a structure, and the calls need not agree. Active and inactive are the calls of the source. The calls were made as follows: active = hit-call score of the fitted dose curve at least 0.9, where 1 is the maximum; inactive = score below 0.9.

Columns and labels:
[1] = read-out: Interleukin-1 alpha (IL1a), IL1A (gene 3552); assay: BSK_KF3CT_IL1a: BioMAP Diversity Plus: KF3CT Assay for Interleukin-1 alpha (IL1a) Biomarker Activity (AID 2283070); conditions: primary human keratinocytes with fibroblasts; actives raise or lower the signal
How it was run: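 Primary human keratinocyte plus foreskin fibroblast co-culture, dosed and measured at 24 h in 96-well plates. IL-1a level quantified by ELISA; bidirectional fit relative to DMSO.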

[2] = read-out: TIMP metallopeptidase inhibitor 2 (TIMP2), TIMP2 (gene 7077); assay: BSK_KF3CT_TIMP2: BioMAP Diversity Plus: KF3CT Assay for TIMP metallopeptidase inhibitor 2 (TIMP2) Biomarker Activity (AID 2283071); conditions: primary human keratinocytes with fibroblasts; actives raise or lower the signal
How it was run: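 Cells: human keratinocytes co-cultured with foreskin fibroblasts. Treat with chemical, 24 h. Measure TIMP-2 by ELISA; fit curves bidirectionally vs DMSO baseline.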

[3] = read-out: C-C motif chemokine 2 (Homo sapiens) (UniProt P13500); assay: BSK_KF3CT_MCP1: BioMAP Diversity Plus: KF3CT Assay for Monocyte Chemoattractant Protein 1 (MCP1/CCL2) Biomarker Activity (AID 2283073); conditions: primary human keratinocytes with fibroblasts; actives raise or lower the signal
How it was run: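 Human keratinocyte plus foreskin fibroblast primary co-culture exposed to chemical for 24 h. MCP-1 levels measured by ELISA. Bidirectional curve fitting relative to DMSO negative control as baseline.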

[4] = read-out: Matrix Metallopeptidase 9 (MMP9), MMP9 (gene 4318); assay: BSK_KF3CT_MMP9: BioMAP Diversity Plus: KF3CT Assay for Matrix Metallopeptidase 9 (MMP9) Biomarker Activity (AID 2283074); conditions: primary human keratinocytes with fibroblasts; actives raise or lower the signal;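 as to AC50: MMP9 protein level quantified by ELISA in the co-culture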
How it was run: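 Human keratinocyte and foreskin fibroblast co-culture exposed to chemicals for 24 h; MMP9 biomarker measured by ELISA, bidirectional fitting relative to DMSO; cytotoxicity tracked by SRB total protein staining in parallel cultures.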

[5] = read-out: urokinase plasminogen activator (uPA), PLAU (gene 5328); assay: BSK_KF3CT_uPA: BioMAP Diversity Plus: KF3CT Assay for urokinase plasminogen activator (uPA) Biomarker Activity (AID 2283075); conditions: primary human keratinocytes with fibroblasts; actives raise or lower the signal
How it was run: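 Primary human keratinocyte/foreskin fibroblast co-culture exposed to chemical; uPA measured by ELISA at 24 h. Bidirectional fit versus DMSO, with parallel SRB total-protein staining for cytotoxicity.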

CD40, CD40 (gene 958) = assay: BSK_LPS_CD40: BioMAP Diversity Plus: LPS Assay for CD40 Biomarker Activity (AID 2283076); conditions: primary human HUVEC with PBMC; actives raise or lower the signal
How it was run: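 Primary human umbilical vein endothelial cells co-cultured with peripheral blood mononuclear cells, LPS-stimulated, were dosed with chemical and read 24 h later. CD40 levels were measured by ELISA and fitted bidirectionally against DMSO as negative control and baseline.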

[6] = read-out: E-selectin (Homo sapiens) (UniProt P16581); assay: BSK_LPS_Eselectin: BioMAP Diversity Plus: LPS Assay for Eselectin Biomarker Activity (AID 2283077); conditions: primary human HUVEC with PBMC; actives raise or lower the signal
How it was run: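 Human umbilical vein endothelial cells co-cultured with peripheral blood mononuclear cells under LPS stimulation; E-selectin measured by ELISA 24 h after chemical dosing. Activity fitted bidirectionally against DMSO as negative control and baseline.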

[7] = read-out: Interleukin-8 (IL8), CXCL8 (gene 3576); assay: BSK_LPS_IL8: BioMAP Diversity Plus: LPS Assay for Interleukin-8 (IL8) Biomarker Activity (AID 2283078); conditions: primary human HUVEC with PBMC; actives raise or lower the signal
How it was run: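 Human umbilical vein endothelial cells co-cultured with PBMC were stimulated with LPS; IL-8 levels were measured by ELISA 24 h after chemical dosing. Activity was fitted bidirectionally against DMSO as negative control and baseline.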

[8] = read-out: Transforming growth factor beta 1 (TGFb1), TGFB1 (gene 7040); assay: BSK_KF3CT_TGFb1: BioMAP Diversity Plus: KF3CT Assay for Transforming growth factor beta 1 (TGFb1) Biomarker Activity (AID 2283072); conditions: primary human keratinocytes with fibroblasts; actives raise or lower the signal
How it was run: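 Primary human skin cells (keratinocytes, foreskin fibroblasts) were co-cultured, exposed to test chemical and sampled at 24 h. TGF-b1 levels were measured by ELISA and fitted bidirectionally relative to DMSO.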

[9] = BSK_LPS_SRB: Viability Assessment in the BioMAP Diversity Plus: LPS Assay (AID 2283079); conditions: primary human HUVEC with PBMC;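 also: total protein by sulforhodamine B absorbance as a cytotoxicity measure; measured one day after compound addition; fitted in both directions against DMSO so loss or gain of signal counts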
How it was run: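 Human umbilical vein endothelial cells co-cultured with PBMC (LPS system) were dosed for 24 h. Total protein was stained with 0.1% sulforhodamine B after 10% TCA fixation, read at 560 nm, and fitted bidirectionally against DMSO baseline.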

Measured: AC50

Sequence of E-selectin (Homo sapiens) (P16581 whole entry, looked up): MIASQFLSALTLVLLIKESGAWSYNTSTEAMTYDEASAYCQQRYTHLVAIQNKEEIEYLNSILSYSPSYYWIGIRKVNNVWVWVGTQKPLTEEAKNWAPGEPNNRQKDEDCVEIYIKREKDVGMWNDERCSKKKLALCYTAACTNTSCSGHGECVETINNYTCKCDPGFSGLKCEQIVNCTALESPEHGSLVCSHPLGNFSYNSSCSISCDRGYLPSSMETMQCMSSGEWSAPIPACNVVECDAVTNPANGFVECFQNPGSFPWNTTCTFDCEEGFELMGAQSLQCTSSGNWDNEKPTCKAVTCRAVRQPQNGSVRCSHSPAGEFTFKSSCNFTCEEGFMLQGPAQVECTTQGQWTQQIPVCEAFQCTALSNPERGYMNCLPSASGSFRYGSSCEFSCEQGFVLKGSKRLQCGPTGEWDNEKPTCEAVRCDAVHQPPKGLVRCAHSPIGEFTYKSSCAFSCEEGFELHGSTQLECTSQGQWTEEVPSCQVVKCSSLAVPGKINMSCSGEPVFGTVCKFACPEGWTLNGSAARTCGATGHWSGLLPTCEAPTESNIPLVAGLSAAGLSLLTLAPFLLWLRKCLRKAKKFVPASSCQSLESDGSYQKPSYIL

CCCCCCOC(=O)c1ccccc1O
active: [3] 32.8 µM | CD40, CD40 (gene 958) 41.9 µM and 24.5 µM | [6] 38.1 µM and 44.8 µM | [7] 41.9 µM and 38.9 µM
inactive: [1] | [2] | [3] | [4] | [5]

O[Si](c1ccccc1)(c1ccccc1)c1ccccc1
active: [2] 10.3 µM | [8] 20 µM | [4] 6.74 µM | CD40, CD40 (gene 958) 24.4 µM
not listed: [9]
inactive: all other assays above

FC(F)(F)C(F)(F)C(F)(F)C(F)(F)C(F)(F)C(F)(F)CCS
not listed: [6] | [8] | [9]
inactive: all other assays above

FC(F)(F)C(F)(F)C(F)(F)N(C(F)(F)C(F)(F)C(F)(F)F)C(F)(F)C(F)(F)C(F)(F)F
not listed: [6] | [8]
inactive: all other assays above

O=C(O)C(F)(F)C(F)(F)C(F)(F)C(F)(F)C(F)(F)C(F)(F)C(F)(F)C(F)(F)C(F)(F)C(F)(F)C(F)(F)C(F)(F)C(F)(F)F
inactive: [1] | [2] | [3] | [4] | [5] | CD40, CD40 (gene 958) | [7] | [9]
active: [7] 2.24 µM

O=S(=O)(OCC(F)F)C(F)(F)F
not listed: [6] | [8] | [9]
inactive: all other assays above

C=CC(=O)OCC(F)(F)C(F)(F)C(F)(F)C(F)(F)C(F)(F)C(F)(F)C(F)(F)F
not listed: [6] | [8] | [9]
inactive: all other assays above

NC(=O)C(F)(F)C(F)(F)C(F)(F)C(F)(F)F
not listed: [6] | [8]
inactive: all other assays above

FC(F)(F)C(F)(F)C(F)(F)C(F)(F)C(F)(F)C(F)(F)C(F)(F)C(F)(F)F
not listed: [6] | [8] | [9]
inactive: all other assays above

O=C(O)C(F)(F)C(F)(F)F
not listed: [8]
inactive: all other assays above

FC(F)(F)C(F)(F)C(F)(F)C(F)(F)C(F)(F)CCI
not listed: [6] | [8] | [9]
inactive: all other assays above

C=C(C)C(=O)OCCC(F)(F)C(F)(F)C(F)(F)C(F)(F)C(F)(C(F)(F)F)C(F)(F)F
not listed: [6] | [8] | [9]
inactive: all other assays above

FC(F)(I)C(F)(F)C(F)(F)C(F)(F)I
inactive: CD40, CD40 (gene 958) | [7]
active: [1] 53.2 µM and 47.2 µM and 47.7 µM | [2] 54.2 µM and 46.7 µM and 53.1 µM | [3] 50.9 µM and 46.8 µM and 48.7 µM | [4] 52 µM and 51.2 µM and 45.8 µM | [5] 49.5 µM and 45.8 µM and 54 µM

C=CC(F)(F)C(F)(F)C(F)(F)C(F)(F)C(F)(F)C(F)(F)C(F)(F)C(F)(F)C=C
not listed: [6] | [8]
inactive: all other assays above

C=C(C)C(=O)OCC(F)(F)C(F)(F)C(F)(F)F
not listed: [6] | [8]
inactive: all other assays above

O=C(O)C(F)(F)C(F)(F)C(F)F
not listed: [6] | [8]
inactive: all other assays above

FC(F)(F)C(F)(F)CNCC(F)(F)C(F)(F)F
not listed: [6] | [8] | [9]
inactive: all other assays above

C=CC(=O)OCC(F)(F)C(F)(F)C(F)(F)C(F)(F)COC(=O)C=C
active: [1] 18.6 µM and 48.2 µM | [2] 25.7 µM and 33.3 µM | [3] 10.9 µM and 15.4 µM | [4] 30.9 µM and 21.6 µM | [5] 33.8 µM and 37 µM | CD40, CD40 (gene 958) 12.2 µM and 18.5 µM | [7] 19.2 µM and 16.7 µM

O=C(O)C(F)(OC(F)(F)C(F)(OC(F)(F)C(F)(F)C(F)(F)F)C(F)(F)F)C(F)(F)F (stereo unspecified)
not listed: [6] | [8] | [9]
inactive: all other assays above

CCCCCCCCC(F)(F)C(F)(F)C(F)(F)C(F)(F)C(F)(F)C(F)(F)F
not listed: [6] | [8]
inactive: all other assays above

O=C(O)C(F)(F)C(F)(F)C(F)(F)F
not listed: [8]
inactive: all other assays above

C=CC(F)(F)C(F)(F)C(F)(F)C(F)(F)C(F)(F)C(F)(F)C(F)(F)C(F)(F)F
not listed: [6] | [8] | [9]
inactive: all other assays above

OCC(F)(F)C(F)(F)C(F)(F)C(F)(F)C(F)(F)C(F)F
not listed: [6] | [8]
inactive: all other assays above

OCCCC(F)(F)C(F)(F)C(F)(F)C(F)(F)C(F)(F)C(F)(F)C(F)(F)F
active: [1] 24 µM and 43.8 µM | [2] 14.7 µM and 37 µM | [3] 27.3 µM and 42.9 µM | [4] 20 µM and 45 µM | [5] 22.8 µM and 47.2 µM | CD40, CD40 (gene 958) 45.6 µM and 45.1 µM | [6] 50.6 µM and 43.6 µM | [7] 53.5 µM and 54.5 µM | [9] 54 µM and 46.2 µM

O=C(O)C(F)(F)C(F)(F)OC(F)(F)F
not listed: [8]
inactive: all other assays above

O=C(O)C(F)(F)C(F)(F)C(F)(F)C(F)(F)C(F)(F)C(F)(F)C(F)(F)C(F)(F)C(F)(F)C(F)(F)C(F)(F)C(F)(F)F
active: [1] 4.28 µM and 3.91 µM
not listed: [6] | [8]
inactive: all other assays above

FC(F)(Br)C(F)(F)C(F)(F)C(F)(F)C(F)(F)C(F)(F)Br
not listed: [6] | [8] | [9]
inactive: all other assays above

CC(C)(C)C(=O)CC(=O)C(F)(F)C(F)(F)C(F)(F)F
not listed: [6] | [8] | [9]
inactive: all other assays above

FC(F)(F)C(F)(F)C(F)(F)C(F)(F)C(F)(F)C(F)(F)C(F)(F)C(F)(F)CCS
not listed: [6] | [8]
inactive: all other assays above

FC(F)(F)C(F)(F)C(F)(F)CI
active: [7] 1.84 µM
inactive: [1] | [2] | [3] | [4] | [5] | CD40, CD40 (gene 958) | [6] | [7] | [9]

O=S(=O)(O)C(F)(F)C(F)(F)C(F)(F)C(F)(F)C(F)(F)C(F)(F)C(F)(F)F
not listed: [8]
inactive: all other assays above

OCC(F)(F)C(F)(F)C(F)(F)C(F)(F)C(F)(F)C(F)(F)F
not listed: [6] | [8] | [9]
inactive: all other assays above

CCCCC(CC)COP(=O)(O)OCC(CC)CCCC (stereo unspecified)
active: [2] 25.5 µM and 28.3 µM | [3] 31.2 µM and 20 µM | [4] 29.5 µM and 36.8 µM
not listed: [8]
inactive: all other assays above

COC(=O)CCC(F)(F)C(F)(F)C(F)(F)C(F)(F)F
not listed: [8]
inactive: all other assays above

FC1CC(F)(F)C(F)(F)C1(F)F (stereo unspecified)
not listed: [6] | [8]
inactive: all other assays above

O=C(O)C(F)(F)C(F)(F)C(F)(F)C(F)(F)C(F)(F)C(F)(F)C(F)(F)C(F)(F)Cl
inactive: CD40, CD40 (gene 958)
active: [1] 30 µM and 20.5 µM | [2] 53.9 µM and 52.6 µM | [3] 49.4 µM and 55.1 µM | [4] 37.5 µM and 40.3 µM | [5] 47.8 µM and 47.2 µM | [7] 5.95 µM and 40.1 µM

C=C(C)C(=O)OCC(F)(F)C(F)(F)C(F)(F)C(F)(F)C(F)(F)C(F)(F)C(F)(F)F
not listed: [6] | [8] | [9]
inactive: all other assays above

OCC(F)(F)C(F)(F)C(F)(F)C(F)F
not listed: [8]
inactive: all other assays above
